The full list was thinned out, with hits kept by preference.
fixLJ_activator: B. multivorans fixK reporter activation; B. multivorans fixK-promoter GFP reporter, 18 h; hits give high values; z-score (no concentration beside the values); 29,000 tested, 0.3% active;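 active = replicate mean overnight rise in green fluorescent reporter signal, 3 or more SD over negative controls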
The depositor's hits bear a star.

SMILES fixLJ_activator
Cc1ccccc1-n1c(/C=C/c2ccc(N(C)C)cc2)nc2ccccc2c1=O 21.1*
Cc1ccccc1-n1c(/C=C/c2c(C)[nH]c3ccccc23)nc2ccccc2c1=O -0.55
Cc1ccc(N=CN(C)C=Nc2ccc(C)cc2C)c(C)c1 -0.55
COc1cccc(-n2c(/C=C\c3ccc(Cl)cc3)nc3ccccc3c2=O)c1 0.01
CCOC(=O)c1ccc(NC(=O)c2sc3nc4c(cc3c2N)N2CCC4CC2)cc1 -2.9
